Pf growth 48h: P. falciparum growth inhibition at 48 hours (one generation). P. falciparum luciferase growth in erythrocytes, 48 h. Potency, µM (doses to about 28.7 µM), for the others: at the highest dose activity change, negative = inhibition, hits mostly inhibitors. hit rate 5.9% among 310,000; further: on the % scale 0 is the no-effect control and ±100 the full control effect
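A one-generation exposure of luciferase-tagged malaria parasites in RPMI 1640/Albumax erythrocyte culture, 37 C and 5% CO2. Inhibition is inferred from decreased luminescence after adding detection reagent.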
NS1 inh: inhibitors of influenza NS1 protein function; Potency, µM (top dose mostly 46.1 µM), for the others: top-dose activity, positive = more growth; hit rate 0.4% among 270,000; AID 2326; calls by dose curve; further: actives are rising curves; nearly all actives have a fitted effect of over 50% in size
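Compounds were scored for reversing the slow growth caused by influenza A NS1 in S. cerevisiae, measured by optical density at 600 nm. Assay medium contained 2% galactose at pH 6.0; NS1-free yeast of the same strain were the positive control.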
HCV inhibitor: blocks hepatitis C virus; Huh7.5.1 HCVcc-Cre infection, luciferase reporter, 44 h; Potency, µM (doses to about 41.8 µM), for the others: at the highest dose activity change, negative = inhibition, usual class: inhibitors; hit rate 3.4% among 340,000; AID 651820; further: on the % scale 0 is the no-effect control and ±100 the full control effect
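A cell-based infection assay in which seeded cells (1,000 per well) receive test compound after 4 h, are inoculated with HCVcc-Cre at approximately 0.5 moi, and are incubated 44 h before luminescence detection.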
Pf growth 96h: P. falciparum growth inhibition at 96 hour, primary screen for plastid delayed-death inhibitors. P. falciparum luciferase reporter growth, 96 h. Potency, µM (highest dose often 28.7 µM), without a hit: at the highest dose activity change, negative = inhibition, most hits filed as inhibitors. hit rate 6.9% among 320,000. AID 504834; further: on the % scale 0 is the no-effect control and ±100 the full control effect
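Two-generation exposure (96 h) targets delayed-death phenotype. Reporter parasites carrying integrated firefly luciferase, in red cells at 2% hematocrit and 0.05% parasitemia final, kept at 37 C, 5% CO2; luminescence loss indicates inhibition.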
Vaccinia Venus: inhibitors of vaccinia virus (Venus reporter) | Vaccinia virus Venus reporter expression, fluorescence | Potency, µM (top dose mostly 36.5 µM), inactives show top-dose activity change, negative = inhibition, actives largely listed as inhibitors | hit rate 0.46% among 330,000 | AID 720580; calls by dose curve; tested in A549 cells; further: on the % scale 0 is the no-effect control and ±100 the full control effect; nearly all actives have a fitted effect of over 30% in size
VACV mCherry inh: vaccinia inhibition (mCherry reporter). Vaccinia virus mCherry reporter infection, fluorescence. Potency, µM (series often up to 36.5 µM), inactives show at the highest dose activity change, negative = inhibition, hits mostly inhibitors. hit rate 0.63% among 310,000. AID 720579; calls by dose curve; tested in A549 cells; further: on the % scale 0 is the no-effect control and ±100 the full control effect; nearly all actives have a fitted effect of over 35% in size
An asterisk follows results filed as active; i = inactive; ? = inconclusive; . = no result shown; ! = not active in a repeat; [ ] = another dose, or the depositor's remark. Shown are actives, neighbours in structure and some others; about 11% of the full set was active somewhere. Unless noted, the call rests on the fitted dose curve; in most records, active means well fitted inhibition curve with a large enough effect; inconclusive means small, poorly fitted or top-dose-only effect, or another doubt; inactive means no such curve, though single readings can be large or run the other way. Potency means the concentration at half of the fitted maximal effect.

SMILES	Pf growth 48h	NS1 inh	HCV inhibitor	Pf growth 96h	Vaccinia Venus	VACV mCherry inh
Cn1cnc([N+](=O)[O-])c1Oc1cccc(O)c1	-13%	28%	-3%	?	?	?
CC(=O)OCCCN1C(=O)c2ccc(Br)cc2C1=O	1%	-8%	22%	12%	.	.
NS(=O)(=O)c1ccc(-c2ccc(C=C3C(=O)NC(=S)NC3=O)o2)cc1	-13%	1%	.	?	.	.
COc1cc(/C=N/NC(=O)CSc2ccccn2)ccc1OC(C)C	0%	-1%	-5%	71%	-7%	-15%
Clc1ccc(Cn2ncc3c(NCc4ccco4)ncnc32)c(Cl)c1	?	-58%	?	-19%	?	.
COc1ccc(/C=N\NC(=O)c2ccc(-c3ccccc3)cc2)c(OC)c1OC	9%	10%	?	0.83µM*	-22%	-15%
Cc1ccc(Nc2nc(NCc3ccco3)nc3nccnc23)cc1Cl	.	.	.	.	-10%	-11%
COc1ccc(-c2csc(Nc3ccc(S(N)(=O)=O)cc3)n2)cc1	-20%	11%	5µM*	.	.	.
Cc1ccccc1NC(=O)CSc1nc(-c2ccc(F)cc2)c2cccc(C)c2n1	.	.	.	.	-8%	-10%
CN(C)C(=O)C(CCN1CCC(O)(c2ccc(Cl)cc2)CC1)(c1ccccc1)c1ccccc1	2.9µM*	-2%	?	2.9µM*!	-24%	-6%
CCNC(=O)/C(C#N)=C/c1c(N2CCN(c3cccc(Cl)c3)CC2)nc2c(C)cccn2c1=O	12µM*	-2%	?	?	.	.
COc1cccc(NC(=O)C2COc3ccccc3O2)c1 (stereo not given)	82%	-12%	-3%	?	.	.
CCOCCCNC(=O)C1CCC(CNS(=O)(=O)c2cccc3nsnc23)CC1 (stereo not given)	2%	-5%	1%	3.7µM*	.	.
CCOc1ccc(C(C)=O)cc1Cn1nc(C(=O)O)c2ccccc2c1=O	-28%	-1%	7.9µM*	-11%	-9%	-17%
O=C(Nc1ccccc1)N1CCOCC1	2%	1%	13%	26%	.	.
N#CC(=NCCO)C1=C(O)c2ccccc2C1=O	.	-8%	.	.	.	.
C=C1CCC[C@]2(C)C[C@H]3OC(=O)C(CNC(C)(CO)CO)[C@H]3CC12 (stereo not given in full)	.	1%	-9%	?	?	7.9µM*
COc1cc(OC)cc(C(=O)N2CCC3(CC2)NCCc2[nH]cnc23)c1	9%	3%	16%	-24%	-6%	-17%
O=C(CO/N=C/c1ccc(OC(F)F)cc1)NCc1cccs1	0%	-21%	-11%	-4%	-10%	-24%
Cc1cc(OCCOCCNCc2ccccc2)ccc1C(C)C	?	-25%	-17%	7.4µM*	.	.
Cc1ccc(C(C)C)c(OCc2ccc(C(=O)N/N=C/c3ccc(C(=O)O)cc3)cc2)c1	?	-46%	-13%	-5%	.	.
CCOC(=O)C1(CCc2ccccc2)CCN(Cc2ccc(NC(C)=O)cc2)CC1	?	12%	1%	4.1µM*	.	.
Cc1ccc(-c2nc(C(=O)NCCCN(C)C)cc3c2[nH]c2ccccc23)cc1	6.6µM*	0%	11µM*	9.3µM*	?	?
Cc1cc(Cl)c(S(=O)(=O)NCc2ccccc2)cc1OCC(N)=O	.	1%	18%	-28%	.	.
CC1CCc2c(sc3nc(CN4CCOCC4)nc(N4CCc5ccccc5C4)c23)C1 (stereo not given)	13µM*	1%	?	4.7µM*	-13%	-29%
SMILES	Pf growth 48h	NS1 inh	HCV inhibitor	Pf growth 96h	Vaccinia Venus	VACV mCherry inh
O=C1c2cccc3c([N+](=O)[O-])ccc(c23)C(=O)N1c1ccccn1	0%	-52%	?	-12%	10%	i
Cc1ccc(C(=O)Nc2ccon2)cc1S(=O)(=O)N1CCCCCC1	.	7%	?	?	.	.
C=CCn1c(SCC(=O)Nc2cccc3ccccc23)nnc1-c1cnccn1	?	4%	-11%	?	.	.
COC(=O)c1ccc(C23CC4(C2)[C@H](CN(C)[C@@H]4c2ccccc2)C3c2ccc(C(F)(F)F)cc2)cc1 (stereo not given in full)	10µM*	12%	38%	?	-4%	?
Cc1cc(C)nc(SCc2ccc(C(=O)N/N=C/c3ccc(C(=O)O)cc3)cc2)n1	?	13%	-7%	-15%	-15%	-9%
CC(C)(O)C(=O)NNC(=S)Nc1cccc(C(F)(F)F)c1	13%	4%	13%	12µM*	.	.
Cc1nn(CC(=O)NC2CC2)c(=O)c2cc3ccccc3n12	.	.	.	.	-4%	-3%
COC(=O)CCC(=O)OC1(C)C(=O)C=C2C=C(C3CC3)N(CCCOC(C)C)C=C2C1=O (stereo not given)	10µM*	0%	-13%	1.9µM*	-15%	-1%
CCCNC(=O)c1ccccc1NC(=O)c1ccc2c(c1)NC(=O)C(C)S2 (stereo not given)	?	-15%	4.5µM*	?	.	.
Cc1cccc(CS(=O)(=O)c2ncc(Cl)c(C(=O)Nc3nnc(C(C)C)s3)n2)c1	?	18%	11µM*	?	-6%	-7%
CCN(c1ccccc1)S(=O)(=O)c1ccc(Oc2ccc(-n3ccnc3)cc2)nc1	?	-33%	-24%	1%	-16%	-6%
Cc1ccccc1C(=O)NC(CC(C)C)C(=O)OCC(=O)c1c(N)n(C)c(=O)n(C)c1=O (stereo not given)	1µM*	.	6%	?	-7%	-5%
COc1ccccc1NS(=O)(=O)c1cc(NC(=O)c2sccc2C)ccc1N1CCCC1	?	20%	18%	?	6%	-10%
CCCNC(=O)C1CCN(c2ccc(S(=O)(=O)N3CCOCC3)cc2Cl)CC1	13µM*	-2%	7%	?	-12%	0%
CCn1c(SCC(=O)NCc2ccccc2)nnc1-c1cccnc1	-7%	0%	17%	?	-13%	i
N#CCCCn1c(-c2ccccc2)noc1=O	7%	0%	8%	3.7µM*	.	.
CCCOc1cccc(C(=O)NCCCNC(=O)c2ccccn2)c1	11%	-17%	-4%	25%	-7%	-18%

Compound activity as filed in PubChem BioAssay.
